Assay results reported in the supplement of paper PMC9446081.
Screen size: about 39,000 compounds; about 220 (0.56%) showed activity. The list comes from a sample in which actives are over-represented; it also holds similar structures and randomly drawn compounds.

Test system: Escherichia coli K-12 BW25113
Assay: relative growth (OD600 normalised to plate interquartile mean) (fraction); higher = less growth inhibition, active = 0.2 or less
Settings: 50 µM; LB; incubation time: overnight (16-24 h)
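Also: Wild-type cells incubated without shaking, value is the mean of two biological replicates.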

Row | Structure (SMILES) | relative growth
1 | Cc1noc(C)c1S(=O)(=O)N(C)C[C@H]1Oc2c(NS(=O)(=O)c3cn(C)cn3)cccc2C(=O)N([C@H](C)CO)C[C@@H]1C | 0.992 (inactive)
2 | COc1ccc(NC(=O)N(C)C[C@@H]2Oc3c(NC(=O)CCCCCC(=O)Nc4ccccc4N)cccc3C(=O)N([C@H](C)CO)C[C@H]2C)cc1 | 1.01 (inactive)
3 | CCC1OC(=O)C(C)C(OC2CC(C)(OC)C(O)C(C)O2)C(C)C(OC2OC(C)CC(N(C)C)C2O)C(C)(OC)CC(C)C(=O)C(C)C(O)C1(C)O (configuration not stated) | 0.536 (inactive)
4 | CS(=O)(=O)Nc1cccc(C2=NN(c3nc(-c4ccccc4)c4cc(Cl)ccc4n3)[C@H](c3ccco3)C2)c1 | 1 (inactive)
5 | CON=C(C(=O)NC1C(=O)N2C(C(=O)[O-])=C(CSc3nc(=O)c([O-])nn3C)CSC12)c1csc(N)n1.O.O.O.[Na+].[Na+] (configuration not stated) | 0.0494 (active)
6 | CC[C@H]1OC(=O)[C@H](C)[C@@H](O[C@H]2C[C@@](C)(OC)[C@@H](O)[C@H](C)O2)[C@H](C)[C@@H](O[C@@H]2O[C@H](C)C[C@H](N(C)C)[C@H]2O)[C@](C)(OC)C[C@@H](C)C(=O)[C@H](C)[C@@H](O)[C@]1(C)O | 0.0351 (active)
7 | C[C@H]1CN([C@@H](C)CO)C(=O)c2cc(-c3ccc(C(=O)N(C)C)cc3)cnc2O[C@H]1CN(C)C(=O)c1ccncc1 | 0.964 (inactive)
8 | CC1(C)S[C@@H]2[C@H](NC(=O)[C@H](NC(=O)N3CCNC3=O)c3ccccc3)C(=O)N2[C@H]1C(=O)O | 0.0984 (active)
9 | CCN1CCN(C(=O)NC(C(=O)NC2C(=O)N3C(C(=O)O)=C(CSc4nnnn4C)CSC23)c2ccc(O)cc2)C(=O)C1=O (configuration not stated) | 0.046 (active)
10 | CCN1CCN(c2ccc(Nc3cc(N(C)C(=O)Nc4c(Cl)c(OC)cc(OC)c4Cl)ncn3)cc2)CC1 | 0.975 (inactive)
11 | CC[C@@H]1OC(=O)[C@H](C)[C@@H](O[C@H]2C[C@@](C)(OC)[C@@H](O)[C@H](C)O2)[C@H](C)[C@@H](O[C@@H]2O[C@H](C)C[C@H](N(C)C)[C@H]2O)[C@](C)(O)C[C@@H](C)/C(=N\OCOCCOC)[C@H](C)[C@@H](O)[C@]1(C)O | 0.165 (active)
12 | NC[C@H]1O[C@H](O[C@H]2[C@H](O)[C@@H](O[C@H]3O[C@H](CO)[C@@H](O)[C@H](N)[C@H]3O)[C@H](N)C[C@@H]2N)[C@H](N)[C@@H](O)[C@@H]1O | 0.0328 (active)
13 | C[C@H]1CCCCO[C@H](CN(C)C(=O)Cc2ccccc2)[C@@H](C)CN([C@@H](C)CO)C(=O)c2cc(NC(=O)c3ccccc3)ccc2O1 | 1.03 (inactive)
14 | CO/N=C(\C(=O)N[C@@H]1C(=O)N2C(C(=O)O)=C(CSc3nnnn3C)CS[C@H]12)c1csc(N)n1 | 0.0456 (active)
15 | O=C([O-])CCC(=O)OCC(NC(=O)C(Cl)Cl)C(O)c1ccc([N+](=O)[O-])cc1.[Na+] (configuration not stated) | 0.0517 (active)
16 | CON=C(C(=O)N[C@@H]1C(=O)N2C(C(=O)O)=C(CSc3nc(=O)c(O)nn3C)CS[C@H]12)c1csc(N)n1 | 0.0335 (active)
17 | Cc1cc(C(=O)Nc2cccc3c2O[C@@H](CN(C)S(=O)(=O)c2ccccc2)[C@H](C)CN([C@@H](C)CO)C3=O)n(C)n1 | 1.01 (inactive)
18 | C=CCC[C@H](Cc1ccc(F)cc1)C(=O)O[C@@H](CNC(=O)[C@@H](CC=C)CC(=O)N(CCO)Cc1ccccc1)c1ccccc1 | 1.07 (inactive)
19 | CCc1nnc(N)[nH]1 | 0.947 (inactive)
20 | CC1=C(C)C(=O)C(CCCCCCCCCC[P+](c2ccccc2)(c2ccccc2)c2ccccc2)=CC1=O | 0.308 (inactive)
21 | CN(C)CC(=O)N[C@@H]1CC[C@@H](CC(=O)O)O[C@@H]1CO | 0.983 (inactive)

Row | Structure (SMILES) | relative growth
22 | CCC=C(C(=O)NC1C(=O)N2C(C(=O)OCOC(=O)C(C)(C)C)=C(COC(N)=O)CSC12)c1csc(N)n1.Cl (configuration not stated) | 0.0724 (active)
23 | CC(=O)N1C[C@@H]2C(=O)N(C)C3(CCN(S(=O)(=O)Cc4ccccc4)CC3)[C@H]2C1 | 0.958 (inactive)
24 | C[C@@H]1CN([C@@H](C)CO)C(=O)c2cc(Br)cnc2O[C@H]1CN(C)C(=O)c1ccc2c(c1)OCO2 | 0.994 (inactive)
25 | CN(C)[C@@H]1C(=O)[C@@H](C(N)=O)C(=O)[C@@]2(O)C(=O)[C@H]3C(=O)c4c(O)cccc4C[C@H]3C[C@@H]12 | 0.972 (inactive)
26 | CN[C@@H]1[C@H](O)[C@H](NC)[C@H]2O[C@@]3(O)C(=O)C[C@@H](C)O[C@H]3O[C@@H]2[C@H]1O | 0.0458 (active)
27 | O=C(NO)c1ccc(C(=O)N/N=C/[C@H](O)[C@@H](O)[C@H](O[C@@H]2O[C@H](CO)[C@H](O)[C@H](O)[C@H]2O)[C@H](O)CO)cc1 | 0.996 (inactive)
28 | CC1=C(/C=C/C(C)=C/C=C/C(C)=C/C(=O)O)C(C)(C)CCC1 | 0.987 (inactive)
29 | COc1ccc(C2=C(NC(=O)c3ccc(OC)cc3-c3cccc(OC)c3)C(=O)c3ccccc3C2=O)cc1 | 1.01 (inactive)
30 | CCOC(=O)c1c(C)cc(O)c(C=O)c1O | 0.0424 (active)
31 | CS(=O)(=O)c1ccc(C(O)C(CO)NC(=O)C(Cl)Cl)cc1 (configuration not stated) | 0.375 (inactive)
32 | CN(C)c1cc(NC(=O)CNC(C)(C)C)c(O)c2c1CC1CC3C(N(C)C)C(O)=C(C(N)=O)C(=O)C3(O)C(O)=C1C2=O (configuration not stated) | 1.06 (inactive)
33 | O=C(O)c1c(O)c2c([nH]c1=O)CCCC2 | 0.104 (active)
34 | CC(=O)OCC1=C(C(=O)[O-])N2C(=O)C(NC(=O)Cc3cccs3)C2SC1.[Na+] (configuration not stated) | 0.0435 (active)
35 | C[C@H](CO)N1C[C@H](C)[C@H](CN(C)C(=O)Nc2ccc(F)cc2)Oc2ncc(Br)cc2C1=O | 0.974 (inactive)
36 | CC[C@H](C)[C@H](N)C1=N[C@H](C(=O)N[C@@H](CC(C)C)C(=O)N[C@H](CCC(=O)O)C(=O)N[C@H](C(=O)N[C@H]2CCCCNC(=O)[C@H](CC(N)=O)NC(=O)[C@@H](CC(=O)O)NC(=O)[C@H](Cc3cnc[nH]3)NC(=O)[C@@H](Cc3ccccc3)NC(=O)[C@H]([C@@H](C)CC)NC(=O)[C@@H](CCCN)NC2=O)[C@@H](C)CC)CS1 | 0.909 (inactive)
37 | CC1=C(C(=O)NCCCN2CCN(c3ccc(F)cc3)CC2)C2(CCN(Cc3ccccc3)CC2)OC1=O | 0.567 (inactive)
38 | CO[C@@]1(NC(=O)CSC[C@@H](N)C(=O)O)C(=O)N2C(C(=O)O)=C(CSc3nnnn3C)CS[C@@H]21 | 1 (inactive)
39 | C[C@H](CO)N1C[C@H](C)[C@@H](CN(C)Cc2cccc(F)c2)Oc2cc(C#CC3CC3)ccc2S1(=O)=O | 1.04 (inactive)
40 | Oc1c(Cl)cc(Cl)cc1Sc1cc(Cl)cc(Cl)c1O | 0.202 (inactive)
41 | CC[C@@H](C)CCCC(=O)N[C@@H](CCN)C(=O)N[C@H](C(=O)N[C@@H](CCN)C(=O)N[C@H]1CCNC(=O)[C@H]([C@@H](C)O)NC(=O)[C@H](CCN)NC(=O)[C@H](CCN)NC(=O)[C@H](CC(C)C)NC(=O)[C@@H](CC(C)C)NC(=O)[C@H](CCN)NC1=O)[C@@H](C)O | 0.262 (inactive)
42 | CC(=O)Nc1ncc([N+](=O)[O-])s1 | 0.923 (inactive)

Row | Structure (SMILES) | relative growth
43 | C[C@H](CO)N1C[C@H](C)[C@@H](CN(C)C(=O)CN(C)C)Oc2ncc(-c3ccc(C(=O)N(C)C)cc3)cc2C1=O | 0.975 (inactive)
44 | COCC#Cc1ccc2c(c1)O[C@H](CN(C)C(=O)C1CCOCC1)[C@H](C)CN([C@@H](C)CO)S2(=O)=O | 1.01 (inactive)
45 | C[C@H]1CN([C@@H](C)CO)C(=O)CCCn2nncc2CO[C@@H]1CN(C)Cc1cccc2c1OCCCO2 | 0.992 (inactive)
46 | Cc1cc(-c2ccccc2)nc(-c2ccccc2)c1C | 0.937 (inactive)
47 | C[C@H]1CN([C@@H](C)CO)C(=O)Cc2cc(NC(=O)CCN3CCOCC3)ccc2O[C@@H]1CN(C)S(=O)(=O)c1cn(C)cn1 | 1.03 (inactive)
48 | CCOc1ccc2c(c1)-c1c(ssc1=S)C(C)(C)N2C | 0.993 (inactive)
49 | CC(C)NC(=O)N[C@@H]1CC[C@@H](CCN)O[C@H]1CO | 0.989 (inactive)
50 | C[C@H]1CN([C@@H](C)CO)C(=O)Cc2cc(NC(=O)Nc3ccc4c(c3)OCO4)ccc2O[C@H]1CN(C)S(=O)(=O)c1cn(C)cn1 | 0.835 (inactive)
51 | Oc1ccccc1/N=C/c1ccncc1 | 0.953 (inactive)
52 | C/C=C/C1=C(C(=O)O)N2C(=O)[C@@H](NC(=O)[C@H](N)c3ccc(O)cc3)[C@H]2SC1 | 0.876 (inactive)
53 | Cc1ccc(S(=O)(=O)Nc2ccc3c(c2)CC(=O)N([C@@H](C)CO)C[C@@H](C)[C@H](CN(C)CC2CC2)O3)cc1 | 1.02 (inactive)
54 | C[C@@H]1CCCCO[C@H](CN(C)C(=O)Nc2ccc(F)cc2)[C@@H](C)CN([C@H](C)CO)C(=O)c2cc(NC(=O)c3ccccc3)ccc2O1 | 1.04 (inactive)
55 | C[C@H]1CN([C@@H](C)CO)C(=O)Cc2cc(NC(=O)CCCCCC(=O)Nc3ccccc3N)ccc2O[C@H]1CN(C)C(=O)Nc1ccc(C(F)(F)F)cc1 | 0.958 (inactive)
56 | C[C@@H]1CCCCO[C@H](CN(C)S(=O)(=O)c2ccccc2)[C@H](C)CN([C@@H](C)CO)C(=O)c2cc(NC(=O)Nc3ccc(C(F)(F)F)cc3)ccc2O1 | 1 (inactive)
57 | C[C@@H]1CN([C@@H](C)CO)C(=O)CCCn2nncc2CO[C@@H]1CN(C)S(=O)(=O)c1ccc(Oc2ccccc2)cc1 | 1.02 (inactive)
58 | C[C@@H]1CN([C@H](C)CO)C(=O)c2cccc(NS(C)(=O)=O)c2O[C@@H]1CN(C)C(=O)NC1CCCCC1 | 0.99 (inactive)
59 | NCC[C@@H]1CC[C@H](NC(=O)C2CC2)[C@H](CO)O1 | 0.995 (inactive)
60 | O=C(NO)c1cn(-c2cccc(C(=O)N3CCC4(CC3)C(=O)NCN4c3ccccc3)c2)nn1 | 0.0368 (active)
61 | Cc1ccc(C(=O)O)c(=O)n1C | 1.02 (inactive)
62 | CN(C)C(=O)C[C@H]1C=C[C@H](NC(=O)C2CCOCC2)[C@H](CO)O1 | 1.01 (inactive)
